Bioassay records deposited in PubChem BioAssay by National Center for Advancing Translational Sciences (NCATS).
Rows were chosen to be rich in hits. Some 8% of all compounds tested hit in one or more screens of this group.
Coupling enz = coupling enzyme interference in Giardia aldolase counter-screen; coupling enzyme system counterscreen, AmpLite Red fluorescence; activity change, negative = inhibition, % at 58.2 µM, hits read low; 290,000 tested, 0.67% active; AID 2472; in the data active means activity change below about -30%
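Coupling enzymes only (glyceraldehyde-3-phosphate) + compound, at 57.5 uM final, 10 min RT; add substrate/coupling/AmpLite Red mix, 20 min RT; fluorescence ex 525/em 598 nm. Actives flag coupling-system interference.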
RORg inh = blocks mouse ROR gamma transcriptional activity. P51450. Drosophila S2 Gal4-RORgamma UAS-luciferase reporter, 20 h. Potency, µM (titrated, usually from 53.6 µM), without a hit: at the highest dose activity change, negative = inhibition, usual class: inhibitors. 310,000 tested, 5.4% active; further: potency means the concentration at half of the fitted maximal effect; nearly all actives have a fitted effect of over 60% in size
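Stably transfected Drosophila Schneider cells are the test system, with ROR gamma fused to Gal4 and luciferase under UAS control; luminescence is read after 20 hr of 700 uM copper sulfate induction at ambient temperature.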
ELG1 DNA repair = blocks ELG1-dependent DNA repair in HEK293T cells. HEK293T ELG1-luciferase reporter, luminescence, 16 h; DNA damage induced by 5-fluorouridine. Potency, µM (series often up to 46.1 µM), for inactives: top-dose activity change, negative = inhibition, most hits filed as inhibitors. 330,000 tested, 2.3% active; further: potency means the concentration at half of the fitted maximal effect; nearly all actives have a fitted effect of over 55% in size
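Cells (2,000 per well) received 5-fluorouridine plus test compound or DMSO and were incubated 16 hr at 37 °C, 5% CO2. Luciferase activity was read by luminescence 30 min after ONE-Glo addition; signal suppression marked inhibition of damage-induced ELG1 function.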
TSHR antag = human thyrotropin receptor antagonism; P16473; TSHR-expressing cells, TSH-stimulated cAMP HTRF, 2 h; stronger effect = lower value; activity change, negative = inhibition, % at 11.5 µM; 330,000 tested, 0.2% active;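 active means activity change below a set negative limit, meaning inhibition stronger than a set level, cut at about -70% in these data; inconclusive means activity change between two set negative limits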
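Inhibition of cAMP made by TSHR-expressing cells under TSH stimulation (4nM final, EC80; 2 h, 37 deg C) is quantified with a one-step lysis HTRF kit, anti-cAMP cryptate versus cAMP-d2.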
VP16 counter = inhibits Gal4-VP16 luciferase reporter, ROR gamma counter-screen; Drosophila S2 Gal4-VP16 UAS-luciferase, luminescence, 20 h; Potency, µM (series often up to 53.6 µM), for the others: at the highest dose activity, negative = inhibition, actives largely listed as inhibitors; 310,000 tested, 3.5% active;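 further: Gal4-VP16 expression switched on by copper sulfate through the metallothionein promoter; potency means the concentration at half of the fitted maximal effect; nearly all actives have a fitted effect of over 50% in size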
ELG1 FLuc counter = luciferase inhibition in cell-free luciferin readout for ELG1 hits; shares compounds with ELG1 DNA repair; cell-free firefly luciferase luminescence counter-screen, ViewLux; Potency, µM (titrated, usually from 46.1 µM), without a hit: top-dose activity change, negative = inhibition, hits mostly inhibitors; 350 tested, 3% active; further: potency means the concentration at half of the fitted maximal effect
ELG1-Luc inh = confirmation of human ELG1-dependent DNA repair inhibitors. HEK293T ELG1-luciferase levels, luminescence; cells co-treated with 5-fluorouridine. shares compounds with ELG1 DNA repair. Potency, µM (top dose mostly 46.1 µM), without a hit: at the top dose activity change, negative = inhibition, usual class: inhibitors. 670 tested, 68% active; further: potency means the concentration at half of the fitted maximal effect; nearly all actives have a fitted effect of over 55% in size
Target sequence (Q96QE3 whole entry, looked up): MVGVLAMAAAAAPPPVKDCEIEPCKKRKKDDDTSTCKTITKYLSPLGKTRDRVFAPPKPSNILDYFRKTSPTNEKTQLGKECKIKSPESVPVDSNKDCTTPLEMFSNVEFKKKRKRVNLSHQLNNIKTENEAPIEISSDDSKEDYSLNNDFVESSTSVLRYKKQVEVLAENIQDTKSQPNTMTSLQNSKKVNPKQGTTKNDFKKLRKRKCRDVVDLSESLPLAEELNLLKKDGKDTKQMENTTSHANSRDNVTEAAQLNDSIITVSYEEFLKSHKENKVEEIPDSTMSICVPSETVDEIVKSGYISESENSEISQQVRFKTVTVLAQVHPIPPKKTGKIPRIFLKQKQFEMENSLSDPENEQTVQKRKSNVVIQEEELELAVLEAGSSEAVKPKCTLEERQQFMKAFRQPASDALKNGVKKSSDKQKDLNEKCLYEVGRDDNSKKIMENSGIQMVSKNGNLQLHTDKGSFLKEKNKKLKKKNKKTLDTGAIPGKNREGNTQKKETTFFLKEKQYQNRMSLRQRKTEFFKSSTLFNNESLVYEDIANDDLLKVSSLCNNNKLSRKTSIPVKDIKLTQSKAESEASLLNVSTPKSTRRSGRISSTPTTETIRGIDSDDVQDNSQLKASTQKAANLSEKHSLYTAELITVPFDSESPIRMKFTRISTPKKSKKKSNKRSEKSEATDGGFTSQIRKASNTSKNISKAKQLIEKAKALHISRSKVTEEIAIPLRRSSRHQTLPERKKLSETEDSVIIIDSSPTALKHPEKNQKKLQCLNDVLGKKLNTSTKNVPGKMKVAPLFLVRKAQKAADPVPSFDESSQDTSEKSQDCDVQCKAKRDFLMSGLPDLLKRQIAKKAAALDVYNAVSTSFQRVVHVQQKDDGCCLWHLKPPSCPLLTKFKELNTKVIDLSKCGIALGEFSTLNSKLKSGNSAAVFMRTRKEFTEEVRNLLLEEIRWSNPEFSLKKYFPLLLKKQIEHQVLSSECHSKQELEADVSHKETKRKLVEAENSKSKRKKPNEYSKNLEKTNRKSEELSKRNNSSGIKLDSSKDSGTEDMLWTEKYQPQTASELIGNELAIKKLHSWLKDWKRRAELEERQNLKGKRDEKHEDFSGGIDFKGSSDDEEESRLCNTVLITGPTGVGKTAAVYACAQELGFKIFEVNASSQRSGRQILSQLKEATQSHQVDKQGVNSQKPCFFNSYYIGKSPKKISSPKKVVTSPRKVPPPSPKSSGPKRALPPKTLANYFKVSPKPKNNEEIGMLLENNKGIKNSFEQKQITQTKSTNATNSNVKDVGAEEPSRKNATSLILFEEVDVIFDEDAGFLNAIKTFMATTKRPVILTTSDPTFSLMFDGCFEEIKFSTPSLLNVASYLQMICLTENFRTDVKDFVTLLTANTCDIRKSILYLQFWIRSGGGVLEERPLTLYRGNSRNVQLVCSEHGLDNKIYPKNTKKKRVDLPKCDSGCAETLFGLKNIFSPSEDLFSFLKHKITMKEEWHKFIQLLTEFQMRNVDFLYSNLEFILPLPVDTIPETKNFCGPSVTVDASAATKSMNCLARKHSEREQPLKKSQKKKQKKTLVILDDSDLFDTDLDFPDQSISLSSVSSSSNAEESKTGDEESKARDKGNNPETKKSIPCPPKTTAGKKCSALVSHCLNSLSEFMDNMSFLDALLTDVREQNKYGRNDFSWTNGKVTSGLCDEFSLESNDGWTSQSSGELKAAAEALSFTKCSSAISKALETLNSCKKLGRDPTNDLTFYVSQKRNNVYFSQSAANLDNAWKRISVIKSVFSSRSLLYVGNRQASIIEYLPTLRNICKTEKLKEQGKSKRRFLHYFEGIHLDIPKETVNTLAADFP
ELG1 MMS Luc = confirmation of human ELG1 repair inhibitors, MMS stimulated; Potency, µM (top dose mostly 46.1 µM), for inactives: at the highest dose activity change, negative = inhibition, actives largely listed as inhibitors; shares compounds with ELG1 DNA repair; 670 tested, 53% active; HEK293T luciferase-tagged ELG1 level, MMS stimulated; further: potency means the concentration at half of the fitted maximal effect; nearly all actives have a fitted effect of over 60% in size
ELG1 5-FU = confirmation of ELG1 repair inhibitors: viability with 5FU. shares compounds with ELG1 DNA repair. cell viability with 5-FU, ELG1-dependent repair. Potency, µM (titrated, usually from 46.1 µM), for inactives: at the highest dose activity change, negative = viability loss, actives largely listed as cytotoxic. 670 tested, under 10 active. AID 624250;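 further: ELG1-luc HEK293T cells cotreated with 5-fluorouridine at 10 µM final; potency means the concentration at half of the fitted maximal effect; viability measured 16 h after compound addition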
ELG1 MMS viab = confirmation of ELG1 repair inhibitors: viability with MMS; Potency, µM (doses to about 46.1 µM), inactives show top-dose activity change, negative = viability loss, usual class: cytotoxic; shares compounds with ELG1 DNA repair; Cell viability with MMS, ELG1-dependent DNA repair; AID 624251; 670 tested, 33% active;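 further: ELG1-luc HEK293T cells co-treated with 10 µM MMS; potency means the concentration at half of the fitted maximal effect; viability read 16 h after compound addition; nearly all actives have a fitted effect of over 60% in size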
Cell viab unstim = affects unstimulated cell viability, ELG1 hit counter-screen | 900 tested, 8% active | AID 624252 | Potency, µM (titrated, usually from 45.9 µM), without a hit: at the highest dose activity change, negative = loss of viability, usual class: cytotoxic | cell viability counter-screen, unstimulated, luminescence | shares compounds with ELG1 DNA repair;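 further: potency means the concentration at half of the fitted maximal effect; compound exposure lasted 16 hours before reading; nearly all actives have a fitted effect of over 55% in size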
FLuc enzyme = inhibits purified firefly luciferase, counter-screen for ELG1 hits; shares compounds with ELG1 DNA repair; purified firefly luciferase, luminescence counter-screen; Potency, µM (doses to about 57.5 µM), for inactives: at the top dose activity, negative = inhibition, actives largely listed as inhibitors; 350 tested, 10% active; AID 624253; further: potency means the concentration at half of the fitted maximal effect
An asterisk follows results filed as active; ? = inconclusive; · = no result shown; [ ] = remark or other dose. Unless noted, the call rests on the fitted dose curve; in most records, active means well fitted curve in the direction sought with a large enough effect; inconclusive means small, poorly fitted or top-dose-only effect, or another doubt; inactive means no such curve, though single readings can be large; an effect the other way counts as inactive or inconclusive. On the % scale 0 is the no-effect control and ±100 the full control effect.

SMILES | Coupling enz | RORg inh | ELG1 DNA repair | TSHR antag | VP16 counter | ELG1 FLuc counter | ELG1-Luc inh | ELG1 MMS Luc | ELG1 5-FU | ELG1 MMS viab | Cell viab unstim | FLuc enzyme
Cc1ccc(C(=O)Nc2cccc3[nH]c(C(F)(F)F)nc23)cc1 | -5 | ? | ? | -10 | -4% | · | 16µM* | 7.9µM* | -11% | 8.9µM* | ? | ·
Nc1ccccc1NC(=O)c1ccc(CNC(=O)OCc2cccnc2)cc1 | 2 | -35% | · | · | 4% | 136% | · | · | · | · | ? | -4%
COc1ccc(NC(=O)Cn2c(=O)oc3cc(S(=O)(=O)N4CCCC4)ccc32)cc1 | 4 | 24% | 15% | 14 | -8% | · | · | · | · | · | · | ·
COc1cccc([C@@H]2Oc3ccc(OC)cc3C(=O)[C@H]2OC(=O)NS(=O)(=O)c2ccc(C)cc2)c1 | -4 | ? | · | · | 4% | · | · | · | · | · | -2% | ·
CCc1ccc(-c2nc(CN3CCC(C(=O)N4CCN(c5ccccn5)CC4)CC3)c(C)o2)cc1 | 0 | 19% | 4.1µM* | -11 | 14% | · | 7.1µM* | 7.9µM* | -5% | 7.9µM* | ? | ·
COc1cc(C(=O)NC(=S)Nc2ccccc2N2CCCC2)cc(OC)c1OC | -6 | 4.5µM* | 2.6µM* | 28 | 4µM* | · | 4µM* | -19% | ? | 10% | ? | ·
Cc1ccc(C(=O)N/C(=C/c2ccc(Cl)cc2)C(=O)N2CCOCC2)cc1 | 0 | 8% | ? | 21 | 4% | · | · | · | · | · | · | ·
CCOC(=O)c1c(C)[nH]c(C(=O)NNC(=O)c2ccccc2F)c1C | · | · | ? | -5 | · | · | · | · | · | · | -9% | ·
COc1ccc(N2CCN(C(=O)COC(=O)c3oc4ccc(OC)cc4c3C)CC2)cc1 | · | · | 1% | -7 | · | · | · | · | · | · | · | ·
CC(C)COc1ccc(C(=O)OCC(=O)N(C)CC(=O)Nc2ccc(F)cc2)cc1 | · | · | ? | -2 | · | · | · | · | · | · | · | ·
COc1cc(NC(=O)c2ccccc2)c(OC)cc1Cl | 4 | 16% | -8% | -12 | 5% | · | · | · | · | · | · | ·
O=C(CSc1nnc(-c2csc3c2CCCC3)o1)Nc1ccccc1 | 1 | -44% | ? | -1 | -29% | 30% | · | · | · | · | ? | -15%
Cc1ccc2c(c1)N(CC(=O)NC1CCCCCC1)C(=O)c1cccnc1O2 | 1 | -13% | -5% | -8 | -13% | · | · | · | · | · | · | ·
O=C(C1CCCN(c2ncnc3c2nc2n3CCCCC2)C1)N1CCN(c2ccccc2F)CC1 (stereo unspecified) | · | ? | 9.2µM* | 12 | -29% | -7% | 11µM* | 25µM* | -7% | -8% | ? | -5%
CSc1ncnc2c1ncn2C1OC(CO)C(O)C1O (stereo unspecified) | 3 | 0% | · | · | -8% | 4% | 0.04µM* | 2µM* | ? | ? | 0.56µM* | -1%
